{"source": "PubChem BioAssay (EPA / NIEHS)", "key": {"[1]": {"test": "APR_HepG2_CellLoss_72hr: Apredica 72-hour HepG2 Assay for Cell Loss (AID 2282915)", "conditions": "high-content imaging", "how_it_was_run": "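Cell number comes from Hoechst 33342-labelled nuclei, imaged at 20x after 3.7% formaldehyde fixation. Dosing was 0.39–200 uM, ten concentrations in duplicate, 0.5% DMSO final, for 72 h. Bidirectional fit relative to DMSO baseline.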"}, "[2]": {"test": "APR_HepG2_P-H2AX_72hr: Apredica 72-hour HepG2 Assay for H2AX Phosphorylation (AID 2282916);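 note: phospho-histone H2A.x immunostain intensity per cell marking DNA damage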", "conditions": "imaging, actives raise or lower the signal", "how_it_was_run": "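Phospho-histone H2A.x immunofluorescence, multiplexed with Hoechst and c-Jun, quantified by high-content imaging. Compounds applied to HepG2 for 72 h across ten concentrations (0.39–200 uM, 0.5% DMSO), in duplicate; DMSO baseline.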"}, "[3]": {"test": "APR_HepG2_MitoMembPot_72hr: Apredica 72-hour HepG2 Assay for Mitochondrial Membrane Potential (AID 2282917)", "conditions": "imaging, actives raise or lower the signal", "how_it_was_run": "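Membrane potential read by MitoTracker Red CMXRos (250 nM, 30 min, pre-fixation) fluorescence imaging of HepG2 after 72 hr exposure. Ten concentrations, 0.39–200 uM, duplicate wells, 0.5% DMSO; fitted in both directions against DMSO baseline.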"}, "[4]": {"test": "APR_HepG2_MitoticArrest_72hr: Apredica 72-hour HepG2 Assay for Mitotic Arrest (AID 2282918)", "conditions": "high-content imaging, actives raise or lower the signal", "how_it_was_run": "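Read-out is phospho-histone H3 immunofluorescence with Hoechst nuclear segmentation, imaged at 20x. Human HepG2 liver cells received ten concentrations (0.39–200 uM, final DMSO 0.5% v/v) for 72 hr before fixation. Gain or loss of signal was fitted relative to DMSO.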"}, "[5]": {"test": "APR_HepG2_MicrotubuleCSK_72hr: Apredica 72-hour HepG2 Assay for Microtubule CSK Stabilty (AID 2282919)", "conditions": "HepG2 microtubule cytoskeleton, high-content imaging, actives raise or lower the signal", "how_it_was_run": "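High-content imaging of alpha-tubulin staining in fixed HepG2 cells after 72 hr treatment with ten concentrations from 0.39 to 200 uM (0.5% DMSO). Fitting was bidirectional against DMSO; taxol served as positive control.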"}, "[6]": {"test": "APR_HepG2_P-H2AX_24hr: Apredica 24-hour HepG2 Assay for H2AX Phosphorylation (AID 2282920)", "conditions": "high-content imaging, actives raise or lower the signal", "how_it_was_run": "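HepG2, 24 hr, cpd 0.39–200 uM (10 conc, duplicate), DMSO 0.5% v/v final. Fix 3.7% formaldehyde, Triton X-100 permeabilize, anti-phospho-H2A.x 1:200 + Hoechst 2 ug/mL. Imaged, bidirectional fit vs DMSO.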"}, "[7]": {"test": "APR_HepG2_StressKinase_72hr: Apredica 72-hour HepG2 Assay for Stress Kinase (AID 2282921)", "conditions": "HepG2 stress kinase (phospho-c-Jun) imaging, actives raise or lower the signal", "how_it_was_run": "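Stress kinase signal is phospho-c-Jun immunofluorescence (1:500 primary, Cy3 secondary) in fixed, permeabilized human HepG2 cells imaged at 20x. Exposure lasted 72 hr over ten concentrations from 0.39 to 200 uM, 0.5% DMSO, in duplicate. Bidirectional fit versus DMSO.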"}, "[8]": {"test": "APR_HepG2_MitoMass_72hr: Apredica 72-hour HepG2 Assay for Mitochondrial Mass (AID 2282924)", "conditions": "high-content imaging, actives raise or lower the signal", "how_it_was_run": "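Readout is imaged MitoTracker Red (250 nM, 30 min, pre-fixation) signal, fitted bidirectionally against DMSO baseline. Human HepG2 liver cells received compound 0.39–200 uM in duplicate for 72 hr, final DMSO 0.5%.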"}, "[9]": {"test": "APR_HepG2_NuclearSize_72hr: Apredica 72-hour HepG2 Assay for Nuclear Size (AID 2282925)", "conditions": "high-content imaging, actives raise or lower the signal", "how_it_was_run": "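Nuclear size was read by high-content imaging of Hoechst 33342 stain after formaldehyde fixation. Compounds ran 72 h on HepG2 at 0.39 to 200 uM, with final DMSO 0.5% v/v. Curves fitted both directions relative to DMSO control.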"}, "[10]": {"biological_target": "CCAAT/enhancer-binding protein beta (Homo sapiens) (UniProt P17676)", "sequence (P17676 whole entry, looked up)": "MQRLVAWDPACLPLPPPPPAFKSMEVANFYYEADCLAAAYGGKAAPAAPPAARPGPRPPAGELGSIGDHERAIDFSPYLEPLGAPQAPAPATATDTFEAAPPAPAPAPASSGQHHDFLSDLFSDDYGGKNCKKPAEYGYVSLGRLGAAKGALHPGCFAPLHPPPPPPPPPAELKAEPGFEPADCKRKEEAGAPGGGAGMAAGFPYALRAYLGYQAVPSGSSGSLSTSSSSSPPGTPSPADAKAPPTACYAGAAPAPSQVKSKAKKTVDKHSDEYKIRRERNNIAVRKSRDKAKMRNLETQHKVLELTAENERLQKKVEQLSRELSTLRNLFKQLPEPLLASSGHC", "test": "ATG_C_EBP_CIS: Attagene CIS-FACTORIAL HepG2 Assay for human CCAAT/Enhancer Binding Protein (C/EBP) beta (AID 2282927)", "conditions": "HepG2 Attagene cis-factorial transcription factor reporter; actives raise or lower the signal", "how_it_was_run": "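Changes in reporter mRNA, rather than exogenous chimeric receptor activity, reflect native C/EBP signalling in transfected HepG2 cells dosed for 24 h; transcripts are detected by RT-PCR and capillary electrophoresis.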"}, "[11]": {"test": "ATG_CMV_CIS: Attagene CIS-FACTORIAL HepG2 Assay for human CMV (Internal Marker) (AID 2282928)", "conditions": "HepG2 CMV promoter reporter, transcription factor profiling; actives raise or lower the signal", "how_it_was_run": "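Readout: fluorescent reporter cDNA fragments separated by capillary electrophoresis after RT-PCR and HpaI cut. Cells: HepG2 carrying transfected cis-promoter reporter constructs, dosed 24 h. Endpoint serves as background internal-marker control, fit bidirectionally versus DMSO.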"}, "[12]": {"test": "ATG_DR4_LXR_CIS: Attagene CIS-FACTORIAL HepG2 Assay for human Liver X Receptor (LXR), DR4 submotif (AID 2282929)", "conditions": "HepG2 Attagene DR4 cis-reporter, mRNA transcription; actives raise or lower the signal", "how_it_was_run": "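The endpoint is DR4-element-driven reporter transcripts after 24 h chemical exposure of transfected HepG2 cells. These were measured via RT-PCR and capillary electrophoresis, and gain or loss of signal was fitted relative to DMSO controls.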"}, "[13]": {"biological_target": "Aryl hydrocarbon receptor (Homo sapiens) (UniProt P35869)", "sequence (P35869 whole entry, looked up)": "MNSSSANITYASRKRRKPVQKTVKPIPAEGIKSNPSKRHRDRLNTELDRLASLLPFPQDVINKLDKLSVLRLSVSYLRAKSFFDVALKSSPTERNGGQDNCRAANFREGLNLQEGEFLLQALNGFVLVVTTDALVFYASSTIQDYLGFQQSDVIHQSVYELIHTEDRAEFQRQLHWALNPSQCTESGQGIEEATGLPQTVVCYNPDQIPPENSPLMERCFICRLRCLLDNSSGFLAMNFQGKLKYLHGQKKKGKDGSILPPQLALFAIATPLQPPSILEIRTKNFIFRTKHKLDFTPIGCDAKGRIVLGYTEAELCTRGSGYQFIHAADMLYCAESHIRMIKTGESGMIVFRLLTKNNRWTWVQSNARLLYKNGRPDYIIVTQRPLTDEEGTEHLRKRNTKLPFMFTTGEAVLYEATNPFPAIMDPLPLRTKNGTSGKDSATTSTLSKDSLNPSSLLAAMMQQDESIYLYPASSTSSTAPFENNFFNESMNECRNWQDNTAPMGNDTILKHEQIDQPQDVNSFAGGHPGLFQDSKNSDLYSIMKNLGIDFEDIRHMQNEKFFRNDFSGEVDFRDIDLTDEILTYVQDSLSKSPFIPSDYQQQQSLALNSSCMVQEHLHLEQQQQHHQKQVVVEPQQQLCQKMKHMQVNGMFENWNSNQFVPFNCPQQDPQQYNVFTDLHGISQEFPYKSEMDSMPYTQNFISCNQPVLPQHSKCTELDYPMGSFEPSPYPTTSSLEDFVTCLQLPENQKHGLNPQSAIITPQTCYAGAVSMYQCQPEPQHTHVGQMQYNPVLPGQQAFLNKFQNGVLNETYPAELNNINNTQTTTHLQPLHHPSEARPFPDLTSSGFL", "test": "ATG_Ahr_CIS: Attagene CIS-FACTORIAL HepG2 Assay for human Aryl Hydrocarbon Receptor (Ahr) (AID 2282930)", "conditions": "HepG2 AhR cis-factorial reporter transcription; actives raise or lower the signal", "how_it_was_run": "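HepG2, transient MRTU (cis) transfection, 24 h exposure. RNA → cDNA → PCR → 6-FAM primer extension → HpaI 2 h 37 C → CE. Fit: bidirectional, DMSO baseline.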"}, "[14]": {"test": "ATG_AP_1_CIS: Attagene CIS-FACTORIAL HepG2 Assay for human Activator Protein 1 (AP-1) (AID 2282931)", "conditions": "HepG2 Attagene cis-factorial AP-1 reporter mRNA; actives raise or lower the signal", "how_it_was_run": "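Readout is reporter transcript level from endogenous transcription factor activity, quantified by RT-PCR with fluorescent primer extension and capillary electrophoresis. Transiently transfected HepG2 cells, 24 h exposure. Curves fitted both directions versus DMSO.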"}, "[15]": {"test": "ATG_AP_2_CIS: Attagene CIS-FACTORIAL HepG2 Assay for human Activator Protein 2 (AP-2) (AID 2282932)", "conditions": "HepG2 AP-2 cis-reporter, Attagene transcription factor profiling; actives raise or lower the signal", "how_it_was_run": "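Endogenous transcription factor activity is reported through transfected multiplex reporter constructs in HepG2, after 24 h of compound exposure. Transcripts were quantified by RT-PCR and capillary electrophoresis of fluorescent fragments. Bidirectional fit against DMSO.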"}, "[16]": {"test": "ATG_BRE_CIS: Attagene CIS-FACTORIAL HepG2 Assay for human Bone Morphogenetic Protein (BMP) Response Element (BRE) (AID 2282933)", "conditions": "HepG2 BMP response element reporter, Attagene transcription factor profiling; actives raise or lower the signal", "how_it_was_run": "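Read-out: reporter mRNA induction quantified by RT-PCR and capillary electrophoresis after 24 h chemical exposure of transfected HepG2 cells. Endogenous factor activity on the BMP response element; gain or loss fitted against DMSO baseline.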"}, "[17]": {"biological_target": "Retinoic acid receptor alpha (Homo sapiens) (UniProt P10276)", "sequence (P10276 whole entry, looked up)": "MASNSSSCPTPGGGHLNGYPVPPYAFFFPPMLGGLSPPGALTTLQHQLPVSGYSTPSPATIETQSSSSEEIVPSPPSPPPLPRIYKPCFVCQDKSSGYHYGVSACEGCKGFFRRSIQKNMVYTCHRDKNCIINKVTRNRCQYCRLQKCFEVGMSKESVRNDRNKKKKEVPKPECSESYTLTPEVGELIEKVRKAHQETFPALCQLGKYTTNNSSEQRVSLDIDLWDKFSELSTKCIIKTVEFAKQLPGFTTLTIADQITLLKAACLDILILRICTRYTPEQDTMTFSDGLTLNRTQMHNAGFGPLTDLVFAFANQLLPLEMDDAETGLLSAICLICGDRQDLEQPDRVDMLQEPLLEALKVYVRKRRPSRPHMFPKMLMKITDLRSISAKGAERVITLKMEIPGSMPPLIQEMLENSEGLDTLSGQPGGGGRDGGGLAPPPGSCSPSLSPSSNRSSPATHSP", "test": "ATG_DR5_RAR_CIS: Attagene CIS-FACTORIAL HepG2 Assay for human Retinoic Acid Receptor Alpha (RARE), DR5 submotif (AID 2282934);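 for AC50: reporter responds to endogenous RAR alpha beta and gamma in HepG2 not RARA alone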", "conditions": "HepG2 Attagene cis-factorial RARE DR5 reporter, mRNA; actives raise or lower the signal", "how_it_was_run": "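HepG2, transient cis-reporter transfection, 24 h exposure. mRNA readout: RT-PCR, FAM label, HpaI cut, capillary electrophoresis. DMSO baseline, gain/loss fitting.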"}, "[18]": {"test": "APR_HepG2_p53Act_72hr: Apredica 72-hour HepG2 Assay for p53 Activation (AID 2282923);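 note: average cellular p53 protein immunofluorescence intensity in HepG2 cells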", "conditions": "high-content imaging, actives raise or lower the signal", "how_it_was_run": "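After 72 h with compound (ten points, 0.39 to 200 uM, final DMSO 0.5% v/v), fixed HepG2 cells were labelled with sheep anti-p53 and Hoechst 33342 and imaged; gain or loss versus DMSO scored.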"}}, "note": "Values joined by “and” are separate entries in the source; they are usually repeats but may differ in a detail not shown here. Identical values can stand only once. A structure can be active in one record and inactive in another. Active and inactive are the calls of the source. Rule for the calls: active = hit-call score of the fitted dose curve at least 0.9, where 1 is the maximum; inactive = score below 0.9.", "data": [{"smiles": "CCC(=C(c1ccc(O)cc1)c1ccc(OCCN(C)C)cc1)c1ccccc1", "values": [{"measurement": "outcome", "setting": "[1]", "result": "inactive"}, {"measurement": "outcome", "setting": "[2]", "result": "inactive"}, {"measurement": "outcome", "setting": "[3]", "result": "inactive"}, {"measurement": "outcome", "setting": "[4]", "result": "inactive"}, {"measurement": "outcome", "setting": "[5]", "result": "inactive"}, {"measurement": "outcome", "setting": "[6]", "result": "inactive"}, {"measurement": "outcome", "setting": "[7]", "result": "inactive"}, {"measurement": "outcome", "setting": "[8]", "result": "inactive"}, {"measurement": "outcome", "setting": "[9]", "result": "inactive"}, {"measurement": "outcome", "setting": "[10]", "result": "inactive"}, {"measurement": "AC50", "setting": "[11]", "result": "5.22 µM (active) and 7.1 µM (active)"}, {"measurement": "outcome", "setting": "[11]", "result": "inactive"}, {"measurement": "AC50", "setting": "[12]", "result": "9.72 µM (active) and 2.37 µM (active)"}, {"measurement": "outcome", "setting": "[12]", "result": "inactive"}, {"measurement": "outcome", "setting": "[13]", "result": "inactive"}, {"measurement": "outcome", "setting": "[14]", "result": "inactive"}, {"measurement": "outcome", "setting": "[15]", "result": "inactive"}, {"measurement": "AC50", "setting": "[16]", "result": "10.5 µM (active)"}, {"measurement": "outcome", "setting": "[16]", "result": "inactive"}, {"measurement": "AC50", "setting": "[17]", "result": "11.1 µM (active)"}, {"measurement": "outcome", "setting": "[17]", "result": "inactive"}]}, {"smiles": "NC(=O)N1C(=O)C(C(=O)c2cc(Cl)cs2)c2cc(F)c(Cl)cc21", "note": "(centres undefined)", "values": [{"measurement": "AC50", "setting": "[1]", "result": "62.7 µM (active)"}, {"measurement": "AC50", "setting": "[2]", "result": "64.7 µM (active)"}, {"measurement": "outcome", "setting": "[3]", "result": "inactive"}, {"measurement": "AC50", "setting": "[4]", "result": "47.7 µM (active)"}, {"measurement": "AC50", "setting": "[5]", "result": "39.2 µM (active)"}, {"measurement": "AC50", "setting": "[6]", "result": "99.8 µM (active)"}, {"measurement": "AC50", "setting": "[7]", "result": "67.4 µM (active)"}, {"measurement": "AC50", "setting": "[18]", "result": "59 µM (active)"}, {"measurement": "AC50", "setting": "[8]", "result": "54.4 µM (active)"}, {"measurement": "outcome", "setting": "[9]", "result": "inactive"}, {"measurement": "outcome", "setting": "[10]", "result": "inactive"}, {"measurement": "outcome", "setting": "[11]", "result": "inactive"}, {"measurement": "outcome", "setting": "[12]", "result": "inactive"}, {"measurement": "outcome", "setting": "[13]", "result": "inactive"}, {"measurement": "outcome", "setting": "[14]", "result": "inactive"}, {"measurement": "outcome", "setting": "[15]", "result": "inactive"}, {"measurement": "outcome", "setting": "[16]", "result": "inactive"}, {"measurement": "outcome", "setting": "[17]", "result": "inactive"}]}]}
